These results are taken from PubChem BioAssay (NCATS).

Assay [1] can be described thus: Cell Viability - MRC5 (AID 434; calls by dose curve;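 also: potency is read from the fitted curve at half-maximal effect; potency reflects cytotoxicity seen as loss of intracellular ATP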). To be noted: MRC5 lung fibroblast viability, qHTS. The method in brief: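 MRC5 normal human lung fibroblasts, 1500 cells/well, exposed to compound for 40 hr at 37 C. Cellular ATP was read by CellTiter-Glo luminescence; data normalized to DMSO and 100 uM tamoxifen, with AC50 from Hill fits.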
A general note: qHTS replaces the single test concentration by a dilution series.

Assay [2] in a line: Cell Viability - HUV-EC-C (AID 542). Also: nearly all actives have a fitted effect of over 35% in size. Also: potency is read from the fitted curve at half-maximal effect. To be noted: HUV-EC-C endothelial cell viability, qHTS; series mostly up to 92.2 µM. The method in brief:
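qHTS cytotoxicity: HUV-EC-C, 1000 cells/well, 5 hr settle, compound 40 hr 37 °C, CellTiter-Glo, luminescence. AC50 via Hill equation.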

Assay [3] can be described thus: Cellular Toxicity (caspase-3) HepG2 (AID 654).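 Also: cells exposed to compound for 16 hours before reading; 0% = DMSO alone and 100% = caspase signal from 100 µM tamoxifen.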 The settings on record: HepG2 caspase-3 activation, luminescence; series mostly up to 92.2 µM. The method in brief: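 Cells plated 5 hr at 37 °C, compound added, incubated 16 hr at 37 °C. Caspase-Glo 3/7 reagent followed, 20 min at room temperature, then luminescence read. Activation scored as signal increase; AC50 from Hill fit.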

The nature of assay [4]: Cellular Toxicity (caspase-3) HUV-EC-C (AID 656). The settings on record: HUV-EC-C cells, caspase-3 activation (apoptosis); series mostly up to 92.2 µM. An outline of the steps:
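Luminescent caspase-3/7 activation (aminoluciferin substrate cleavage) in HUV-EC-C cells after 16 hr compound exposure, 37°C. Signal normalized to DMSO basal and 100 uM tamoxifen as 100%; AC50 from concentration-response fitted with the Hill equation.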

Assay [5] is described as follows: Cellular Toxicity (caspase-3) SHSY5Y (AID 657). Also: potency is read from the fitted curve at half-maximal effect. To be noted: SH-SY5Y caspase-3 activation; series mostly up to 91.7 µM. An outline of the steps: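 Luminescent caspase-3/7 readout (aminoluciferin release) in SH-SY5Y cells after 16 h compound exposure in complete medium. Activity scaled between DMSO basal and 10 uM staurosporine as 100%; concentration-response fitted to Hill equation for AC50.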

Assay [6] can be described thus: Cellular Toxicity (caspase-3) Mesangial (AID 660).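 Also: combined caspase 3 and 7 activity read by Caspase-Glo luminescence.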 To be noted: mesangial cells, normalized: DMSO 0%, 100 µM tamoxifen 100%; series mostly up to 91.7 µM. The method in brief:
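Mesangial cells, 1000/well, 5 h settle at 37 °C; compound 16 h, 37 °C; Caspase-Glo 3/7 reagent 20 min RT; luminescence. Norm.: DMSO = 0%, tamoxifen 100 uM = 100%. AC50, Hill fit.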

A short description of assay [7]: Cellular Toxicity (caspase-3) SK-N-SH (AID 661). To be noted: SK-N-SH caspase-3 activation, qHTS, DMSO as zero, staurosporine as full; series mostly up to 91.7 µM. An outline of the steps:
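Human neuroblastoma SK-N-SH, 1500 cells/well, 5 hr pre-incubation, then compound 16 hr, 37 °C. Caspase-Glo 3/7 reagent, 1 hr RT, luminescence. Norm. to DMSO/10 uM staurosporine; Hill-fit AC50.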

Assay [8] is described as follows: Cellular Toxicity (caspase-3) H-4-II-E (AID 663). The settings on record: H-4-II-E rat hepatoma; Potency: caspase-3 activation; series mostly up to 92.2 µM. The method in brief: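 Rat hepatoma H-4-II-E cells (1500/well) plated 5 hr, then exposed to compound titrations for 16 hr at 37 °C. Caspase-Glo 3/7 luminescence read after 20 min at RT; data normalized to DMSO and 100 uM tamoxifen, AC50 from Hill fits.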

A short description of assay [9]: Cellular Toxicity (caspase-3) N2a (AID 665).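 Also: compound exposure lasted 16 h at 37 °C before readout.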 To be noted: N2a cells, luminescence, normalized: DMSO 0%, 10 µM staurosporine 100%; series mostly up to 92.2 µM. An outline of the steps: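 N2a cells, 1500/well, 5 h settle at 37 °C; cpd 16 h, 37 °C; Caspase-Glo 3/7, 1 h RT; luminescence. Norm: DMSO = 0, 10 uM staurosporine = 100%. AC50, Hill fit.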
Assay [10] in a line: Cellular Toxicity (caspase-3) NIH 3T3 (AID 666).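 Also: 0% = DMSO basal and 100% = 100 µM tamoxifen stimulation.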 The settings on record: NIH 3T3 caspase-3 activation, apoptosis/toxicity, 0% DMSO, 100% is 100 µM tamoxifen; series mostly up to 92.2 µM. An outline of the steps:
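Luminescence from aminoluciferin released by caspase-3/7 cleavage of a peptide substrate served as read-out. Mouse fibroblast NIH 3T3 cells were exposed to compounds over a concentration range for 16 hours, and AC50 values came from standard Hill modelling.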

The nature of assay [11]: Cellular Toxicity (caspase-3) Renal Proximal Tubule (AID 667).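 Also: cells exposed to compound for 16 hours at 37 °C before detection.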 To be noted: renal proximal tubule cells, primary cells freshly taken from rat; Potency: caspase-3 activation; series mostly up to 91.7 µM. The method in brief: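 Luminescent caspase 3/7 signal from peptide-aminoluciferin cleavage measures apoptosis in freshly isolated rat kidney proximal tubule cells after 16 h compound exposure. Concentration-response data are normalized to DMSO and 10 uM staurosporine, and AC50 values come from Hill equation fits.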

Assay [12] is described as follows: MultiTox-Fluor Cytotoxicity Assay - LYMP1-001 - Dead Cells (AID 946). Also: potency is read from the fitted curve at half-maximal effect. To be noted: LYMP1-001 lymphoblastoid cells, dead-cell protease fluorescence; series mostly up to 92.2 µM. An outline of the steps: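 In this qHTS, 15 uM tetraoctylammonium bromide defined 100% and DMSO defined basal activity. Lymphoblastoid cells (LYMP1-001, 2500 per well) received compound for 16 hr at 37 C before a fluorogenic dead-cell substrate readout at 485/520 nm.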

Assay [13] can be described thus: MultiTox-Fluor Cytotoxicity Assay - LYMP1-003 - Dead Cells (AID 961). Also: nearly all actives have a fitted effect of over 70% in size. Also: potency is read from the fitted curve at half-maximal effect. To be noted: LYMP1-003 lymphoblastoid cells, dead-cell protease fluorescence; series mostly up to 92.2 µM. The method in brief: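 Acute toxicity is scored as increased dead-cell protease activity in human lymphoblastoid LYMP1-003 cells after 16 h compound exposure in complete culture medium. Activity is normalized to DMSO basal and 15 uM tetraoctylammonium bromide as full response.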

Assay [14] in a line: MultiTox-Fluor Cytotoxicity Assay - LYMP1-003 - Live Cells (AID 962). Also: potency is read from the fitted curve at half-maximal effect. The settings on record: LYMP1-003 lymphoblastoid cells, MultiTox-Fluor live-cell protease fluorescence; series mostly up to 92.2 µM. The method in brief:
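qHTS, 1536-well; 2500 cells/well LYMP1-003; 5 hr 37 C settle; cpd 16 hr 37 C; MultiTox-Fluor reagent 60 min RT; live-cell protease fluor. 405/510; Hill-fit AC50; tetraoctylammonium bromide pos. ctrl.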

The nature of assay [15]: Cell Viability - LYMP1-003 - Assay at 24 hr (AID 963).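 Also: plate controls were DMSO only for no effect and tetraoctylammonium bromide positive control for full effect.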 To be noted: LYMP1-003 lymphoblastoid cell viability; series mostly up to 92.2 µM. The method in brief:
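Cells seeded at 2500/well, 5 hr at 37 C; compounds added; 24 hr at 37 C; CellTiter-Glo added, 30 min room temperature; luminescence read. Decrease in ATP taken as cytotoxicity, AC50 from Hill modelling.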

Assay [16] in a line: Cell Viability - LYMP1-002 - Assay at 24 hr (AID 993). Also: potency is read from the fitted curve at half-maximal effect. To be noted: LYMP1-002 lymphoblastoid cells viability; series mostly up to 92.2 µM. An outline of the steps: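 Cells plated 2500/well, 5 hr 37 C; compounds added, 24 hr 37 C; CellTiter-Glo added, 30 min RT; luminescence read. Tetraoctylammonium bromide positive control. Hill-equation AC50.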
Assay [17] in a line: qHTS Assay for Identification of Small Molecule Inducers of Hypoxia Response (AID 2120; active = well fitted curve in the direction sought with a large enough effect in the signal ratio, with a control signal flat, not every such curve was filed as active; the % refers to the signal ratio; also: 0% is about no effect). The settings on record: hypoxia response reporter cells, beta-lactamase ratio readout; series mostly up to 104 µM. The method in brief:
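ME-180 HRE-bla cells plated in Opti-MEM/0.5% dialyzed FBS, rested 4-5 h, then dosed with compound titrations by pin tool. After 17 h at 37 degrees C, CCF4 dye loaded 2.5 h at RT; 460/530 nm ratio gave %Activity and AC50.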

Assay [18] concerns the target Peroxisome proliferator-activated receptor alpha (Homo sapiens) (UniProt Q07869). Description: qHTS assay for small molecule agonists of the peroxisome proliferator-activated receptor alpha (PPARalpha) signaling pathway (AID 651778). Also: % of control where 0% means no effect. The settings on record: PathHunter PPARalpha complementation, chemiluminescence, 6 h; max response: active compounds read high. An outline of the steps: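 Enzyme-fragment complementation assay in which ligand-bound PPARalpha translocates and forms an active enzyme that generates chemiluminescence. Cells were plated overnight, exposed to compound for 6 hr at 37 C, and then given detection reagent for 60 min at room temperature.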

Assay [19] is described as follows: qHTS assay for small molecule agonists of the antioxidant response element (ARE) signaling pathway measured by Nrf2-dependant transcriptional activity - cell viability counter screen (AID 720653; active = well fitted curve in the direction sought with a large enough effect in the repeat runs; an effect the other way counts as inactive or inconclusive; also: % is scaled to controls: 0 for no effect and ±100 for the full control effect). The settings on record: ARE-bla HepG2 viability, CellTiter-Glo ATP luminescence, 16 h; max response: active compounds read low. The method in brief:
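ARE-bla HepG2 cells treated with compounds for 16 h at 37C; this counter screen measures viability as intracellular ATP by CellTiter-Glo luminescence after 30 min at room temperature.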

A short description of assay [20]: qHTS assay for cell viability of the p53RE-bla HCT-116 cell line (AID 743292). Also: % is scaled to controls: 0 for no effect and ±100 for the full control effect; nearly all actives have a fitted effect of over 55% in size. The settings on record: p53RE-bla HCT-116 viability, ATP luminescence, 16 h; series mostly up to 95 µM. An outline of the steps: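 Compound-exposed HCT-116 (p53RE-bla) cells, 4,000 per well, were kept 16 h at 37 C following a 5 h preincubation. Cell number was estimated from total ATP by CellTiter-Glo luminescence read after 30 min at room temperature.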

Each structure is given as a SMILES string. “And” between values parts separate entries of the source, which are not always exact repeats. Equal entries are not always repeated. Values without a mark were called inactive. Results filed as inconclusive are left out. The source made the active and inactive calls. Unless noted, calls follow the shape of the dose curve; as a rule, active = well fitted curve in the direction sought with a large enough effect; inconclusive = small, poorly fitted or top-dose-only effect, or another doubt; inactive = no such curve, though single readings can be large; an effect the other way counts as inactive or inconclusive.

Sequence of Peroxisome proliferator-activated receptor alpha (Homo sapiens) (Q07869 whole entry, looked up, the tested form may be a part): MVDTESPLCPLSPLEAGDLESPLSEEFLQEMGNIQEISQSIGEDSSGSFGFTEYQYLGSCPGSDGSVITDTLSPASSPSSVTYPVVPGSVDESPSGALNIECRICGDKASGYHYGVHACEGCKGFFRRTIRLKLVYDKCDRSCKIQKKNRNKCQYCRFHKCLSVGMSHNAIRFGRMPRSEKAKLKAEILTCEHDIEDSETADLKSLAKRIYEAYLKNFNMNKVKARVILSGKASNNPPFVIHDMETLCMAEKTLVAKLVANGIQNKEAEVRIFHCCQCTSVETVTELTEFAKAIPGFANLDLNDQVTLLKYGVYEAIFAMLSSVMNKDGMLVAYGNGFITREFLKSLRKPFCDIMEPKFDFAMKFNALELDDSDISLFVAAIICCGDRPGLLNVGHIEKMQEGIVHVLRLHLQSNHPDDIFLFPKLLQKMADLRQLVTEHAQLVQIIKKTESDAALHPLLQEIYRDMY

As for `CC(=O)CC(=O)Nc1ccccc1`, the Potency in [1] is above 92 µM. In addition, the Potency entry in assay [2], in assay [3], in assay [4], in assay [5], in [8] and in assay [11] was “inactive” in each case. For the same compound, the Potency entry in assay [12], in assay [13], in [14], in assay [15], in assay [16] and in assay [17] was “inactive” each time. Moreover, the Potency result in assay [20] is “inactive”. Also, the compound was called inactive in [6], in [7], in assay [9] and in assay [10]. The max response in [18] was 0.169% and 0.0126%; in [19] it was -0.0894% and -4.18%.

Regarding `C=C1CC[C@H](O)C/C1=C/C=C1\CCC[C@]2(C)[C@@H]([C@H](C)CCCC(C)C)CC[C@@H]12`, the Potency was 39.8 µM (active) in [2]; 31.6 µM (active) in [5]; 39.8 µM (active) in [12]; 39.8 µM (active) in [13]; 50.1 µM (active) in assay [14]; 50.1 µM (active) in assay [16]. For the same compound, the Potency result in [3], in assay [4] and in assay [17] was “inactive” in each case. Also, the compound was called inactive in assay [9] and in assay [10]. Besides, the max response in assay [18] is -0.403%; in assay [19], -9.05%.

With `c1ccc2c(c1)ccc1ccccc12`, the Potency in assay [1] is above 92 µM. Moreover, the Potency entry in [2], in assay [3], in assay [4], in assay [5], in [8] and in assay [11] was “inactive” throughout. Besides, the Potency entry in [12], in assay [13], in assay [14], in [15], in [16] and in assay [17] was “inactive” each time. Moreover, in assay [20], the Potency entry was “inactive”. In addition, the outcome in [6], in [7], in assay [9] and in assay [10] was inactive. Moreover, the max response was -2.79% and 0.0819% in [18]; -0.337% and -2.44% in assay [19].
